The results in this text go back to the supplement of paper PMC3342239.

SMILES strings stand for the structures. Where a name gives a salt, the structure may show the parent alone.

The test system of the experiment is Saccharomyces cerevisiae. In words: fraction of cells in G1 phase (DNA content, flow cytometry); higher = more cells with unreplicated DNA (G1 delay). The note with it: temperature: 30 C; YPD; JTY2953 pdr5 snq2 (sensitized); drug added to: cultures diluted from stationary phase; 6-7 h. The essentials: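 For the G1 fraction, the Dean-Jett-Fox G1 peak area was divided by the sum of the G1 and G2/M areas. S. cerevisiae in YPD at 30°C received library drugs and was fixed 6–7 h later for sensitized JTY2953 (diluted 1∶200 from overnight, final 20 µg/ml), 6 h later for dividing JTY2953, or 4.33 h later for BY4741. Fixed cells were stained with SYTOX Green and 10,000 events recorded by flow cytometry.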
On the technique in general: A flow cytometer gives signals particle by particle.
`CCN1CCN(C(=O)N[C@@H](C(=O)N[C@@H]2C(=O)N3[C@@H]2SC(C)(C)[C@@H]3C(=O)O)c2ccccc2)C(=O)C1=O` [Piperacillin] (38.6425 µM): the “fraction of cells in G1 phase” value amounted to 0.462.

As for `Clc1ccc2nsnc2c1NC1=NCCN1` [Tizanidine HCl] (78.8287 µM), the “fraction of cells in G1 phase” value worked out at 0.504.

For `O=P(O)(O)C(O)(Cn1ccnc1)P(=O)(O)O` [Zoledronic acid] (73.5045 µM), the “fraction of cells in G1 phase” value was 0.486.

Take `CC(C)NCC(O)c1ccc2ccccc2c1` (configuration not stated) [Pronethalol HCl] (87.2126 µM): the “fraction of cells in G1 phase” value was 0.502.

As to `C[C@]12C=CC(=O)C=C1CC[C@@H]1[C@@H]2C(=O)C[C@@]2(C)[C@H]1CC[C@]2(O)C(=O)CO` [Prednisone] (55.7976 µM), the “fraction of cells in G1 phase” value stood at 0.496.

As for `Oc1ncnc2[nH]ncc12` [Allopurinol] (146.936 µM), the “fraction of cells in G1 phase” value came to 0.483.

Consider `CC[C@H]1OC(=O)[C@H](C)[C@@H](O[C@H]2C[C@@](C)(OC)[C@@H](O)[C@H](C)O2)[C@H](C)[C@@H](O[C@@H]2O[C@H](C)C[C@H](N(C)C)[C@H]2O)[C@](C)(O)C[C@@H](C)CN(C)[C@H](C)[C@@H](O)[C@]1(C)O` [Azithromycin] (26.7021 µM), for which the “fraction of cells in G1 phase” value was 0.471.

Turning to `CC(C)OC(=O)C(C)(C)Oc1ccc(C(=O)c2ccc(Cl)cc2)cc1` [Fenofibrate] (55.4261 µM), the “fraction of cells in G1 phase” value was determined as 0.497.

In the case of `CCOC(=O)[C@H](CCc1ccccc1)N[C@@H](C)C(=O)N1Cc2ccccc2C[C@H]1C(=O)O` [Quinapril HCl] (45.6071 µM), the “fraction of cells in G1 phase” value worked out at 0.482.

On to `CCS(=O)(=O)CCn1c([N+](=O)[O-])cnc1C` [Tinidazole] (80.8818 µM), for which the “fraction of cells in G1 phase” value worked out at 0.443.

In the case of `CCN(CC)CCCC(C)Nc1ccnc2cc(Cl)ccc12` (configuration not stated) [Chloroquine phosphate] (62.5232 µM), the “fraction of cells in G1 phase” value came out at 0.469.

As to `COC(=O)c1ccc(=O)c2nc3c(=CO)c(O)cc(=O)c3[nH]c12` [Lomofungin] (63.6422 µM), the “fraction of cells in G1 phase” value amounted to 0.495.

As to `CS(=O)(=O)c1ccc(C2=C(c3ccccc3)C(=O)OC2)cc1` [Rofecoxib] (63.6208 µM), the “fraction of cells in G1 phase” value stood at 0.536.

As to `CCCCNC(=O)NS(=O)(=O)c1ccc(C)cc1` [Tolbutamide] (73.9774 µM), the “fraction of cells in G1 phase” value is 0.505.

As for `CC1(C)S[C@@H]2[C@H](NC(=O)[C@H](N)c3ccccc3)C(=O)N2[C@H]1C(=O)O` [Ampicillin trihydrate] (57.2391 µM), the “fraction of cells in G1 phase” value was determined as 0.497.

As for `COc1cc2nc(N3CCN(C(=O)C4CCCO4)CC3)nc(N)c2cc1OC` (configuration not stated) [Terazosin HCl] (51.6206 µM), the “fraction of cells in G1 phase” value turned out to be 0.504.

`CCCCC(C)(O)C/C=C/[C@H]1[C@H](O)CC(=O)[C@@H]1CCCCCCC(=O)OC` (mixture of isomers) [Misoprostol] (52.2814 µM): the “fraction of cells in G1 phase” value was 0.499.

Turning to `Nc1nc2c(ncn2COC(CO)CO)c(=O)[nH]1` [Ganciclovir] (78.3591 µM), the “fraction of cells in G1 phase” value was 0.451.

Take `COC(=O)C1=C(C)NC(C)=C(C(=O)OCCN(C)Cc2ccccc2)C1c1cccc([N+](=O)[O-])c1` (configuration not stated) [Nicardipine] (38.7597 µM): the “fraction of cells in G1 phase” value came to 0.5.

`CN(C)CCCOc1nn(Cc2ccccc2)c2ccccc12` [Benzydamine] (64.6382 µM): the “fraction of cells in G1 phase” value was determined as 0.48.

For `CN1C(C(=O)Nc2ccccn2)=C(O)c2ccccc2S1(=O)=O` [Piroxicam] (60.3587 µM), the “fraction of cells in G1 phase” value was found to be 0.505.

In the case of `C[C@]12C[C@H](O)[C@H]3[C@@H](CCC4=CC(=O)CC[C@@]43C)[C@@H]1CC[C@@H]2C(=O)CO` [Corticosterone] (57.7249 µM), the “fraction of cells in G1 phase” value was found to be 0.512.

As for `COc1cc(CNC(=O)CCCC/C=C/C(C)C)ccc1O` [Capsaicin] (65.4834 µM), the “fraction of cells in G1 phase” value was 0.556.

On to `Cc1cnc(NC(=O)C2=C(O)c3ccccc3S(=O)(=O)N2C)s1` [Meloxicam] (56.9143 µM), for which the “fraction of cells in G1 phase” value is 0.501.

For the compound `Nc1nc(O)c2ncn(CCC(CO)CO)c2n1` [Penciclovir] (78.9694 µM), the “fraction of cells in G1 phase” value turned out to be 0.461.

Take `CC(C(=O)O)c1cccc(C(=O)c2ccccc2)c1` (configuration not stated) [Ketoprofen+D153] (78.6509 µM): the “fraction of cells in G1 phase” value amounted to 0.495.

In the case of `N=C(N)c1ccc(OCCCCCOc2ccc(C(=N)N)cc2)cc1` [Pentamidine] (58.7494 µM), the “fraction of cells in G1 phase” value is 0.521.

For `CCN1CCC[C@H]1CNC(=O)c1c(OC)ccc(Br)c1OC` [Remoxipride] (53.8681 µM), the “fraction of cells in G1 phase” value turned out to be 0.525.

Consider `CCN1CCN(C(=O)N[C@@H](C(=O)N[C@@H]2C(=O)N3C(C(=O)O)=C(CSc4nnnn4C)CS[C@H]23)c2ccc(O)cc2)C(=O)C1=O` [Cefoperazone acid] (30.9752 µM), for which the “fraction of cells in G1 phase” value was 0.487.

Take `CN(C)c1nc(N(C)C)nc(N(C)C)n1` [Altretamine] (95.1095 µM): the “fraction of cells in G1 phase” value came to 0.49.

Regarding `Nc1cc(-c2ccncc2)c[nH]c1=O` [Amrinone] (106.838 µM), the “fraction of cells in G1 phase” value was found to be 0.474.

With `C=C1CC[C@H](O)C/C1=C/C=C1\CCC[C@]2(C)[C@@H]([C@H](C)CCCC(C)(C)O)CC[C@@H]12` [Calcifediol] (49.9188 µM), the “fraction of cells in G1 phase” value was 0.545.

For the compound `CC1=C(C)C(=O)C(CCCCC#CCCCC#CCO)=C(C)C1=O` [Docebenone] (61.2671 µM), the “fraction of cells in G1 phase” value amounted to 0.552.

Turning to `N=C(N)N1CCc2ccccc2C1` [Debrisoquin sulfate] (114.132 µM), the “fraction of cells in G1 phase” value is 0.513.

For the compound `C[C@]12CC[C@@H]3c4ccc(O)cc4C[C@@H](CCCCCCCCC[S+]([O-])CCCC(F)(F)C(F)(F)F)[C@H]3[C@@H]1CC[C@@H]2O` (some centres not stated) [Fulvestrant] (32.9606 µM), the “fraction of cells in G1 phase” value was determined as 0.458.

Consider `COC(=O)[C@@H]1[C@H]2C[C@H]3c4[nH]c5ccccc5c4CCN3C[C@@H]2CC[C@@H]1O` [Yohimbine HCl] (51.164 µM), for which the “fraction of cells in G1 phase” value came to 0.524.

Consider `O=C(CCCCCCC(=O)Nc1ccccc1)NO` [Vorinostat] (75.6716 µM), for which the “fraction of cells in G1 phase” value came to 0.482.
